Structures are written as SMILES. “And” between values parts separate entries of the source, which are not always exact repeats. Equal values may be shown once. Inconclusive results are not listed. The source made the active and inactive calls. Unless noted, the call rests on the fitted dose curve; in most records, active means well fitted curve in the direction sought with a large enough effect in the repeat runs; inconclusive means weak or mixed curves; inactive means no such curve, though single readings can be large; an effect the other way counts as inactive or inconclusive.

For 20 compounds, Potency results are on record in PubChem BioAssay (Tox21).

Experiment [1] in a line: qHTS assay to identify small molecule antagonists of the glucocorticoid receptor (GR) signaling pathway - cell viability counter screen (AID 720693). Further: nearly all actives have a fitted effect of over 55% in size. Further: potency means the concentration at half of the fitted maximal effect.
A short description of experiment [2]: qHTS assay for identifying genotoxic compounds that show differential cytotoxicity against isogenic chicken DT40 cell lines with known DNA damage response pathways - wild type cell line (AID 743012). Further: nearly all actives have a fitted effect of over 60% in size. Further: potency means the concentration at half of the fitted maximal effect. The method, boiled down:
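Wild type DT40, 300 cells/well, ~0.5 h settle at 37 C/5% CO2; compounds in DMSO added by pintool; 40 h at 37 C/5% CO2; CellTiter-Glo, 30 min RT; luminescence.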

A short description of experiment [3]: qHTS assay for identifying genotoxic compounds that show differential cytotoxicity against isogenic chicken DT40 cell lines with known DNA damage response pathways - Rev3 mutant cell line (AID 743014). Further: nearly all actives have a fitted effect of over 55% in size. Further: potency means the concentration at half of the fitted maximal effect.
A short description of experiment [4]: qHTS assay for identifying genotoxic compounds that show differential cytotoxicity against isogenic chicken DT40 cell lines with known DNA damage response pathways - Rad54/Ku70 mutant cell line (AID 743015). Further: nearly all actives have a fitted effect of over 60% in size. Further: potency means the concentration at half of the fitted maximal effect.
Experiment [5] addresses Androgen receptor (Homo sapiens) (UniProt P10275). Kind of experiment: qHTS assay to identify small molecule antagonists of the androgen receptor (AR) signaling pathway (AID 743035; active means well fitted inhibition curve with a large enough effect in the signal ratio in the repeat runs, not every such curve was filed as active; the % refers to the signal ratio; further: potency means the concentration at half of the fitted maximal effect). Summed up: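 Fluorescence from a beta-lactamase FRET substrate (LiveBLAzer B/G, 2 h, room temperature) measured inhibition of R1881-stimulated signaling in GeneBLAzer AR-UAS-bla HEK293 cells exposed to compound for 16 h at 37C.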

Experiment [6] has the same target. Kind of experiment: qHTS assay to identify small molecule agonists of the androgen receptor (AR) signaling pathway (AID 743036; active means well fitted activation curve with a large enough effect in the signal ratio in the repeat runs, with a control signal flat, not every such curve was filed as active; the % refers to the signal ratio). The method, boiled down:
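Cell-based FRET reporter assay: HEK293 line with a UAS-beta-lactamase construct, compounds added in DMSO, 16 h exposure at 37C, then 2 h substrate step at room temperature and fluorescence intensity read.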

For experiment [7] the target is unchanged. Kind of experiment: qHTS assay to identify small molecule agonists of the androgen receptor (AR) signaling pathway using the MDA cell line (AID 743040; further: nearly all actives have a fitted effect of over 20% in size). The method, boiled down: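 Luminescence from ONE-Glo, read after 30 min at room temperature, reflects MMTV-driven luciferase in MDA-kb2 cells (AR- and GR-responsive). Treatment lasted 16 h at 37C, 0% CO2.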

Experiment [8] can be described thus: qHTS assay to identify small molecule antagonists of the androgen receptor (AR) signaling pathway using the MDA cell line - cell viability counter screen (AID 743041; further: nearly all actives have a fitted effect of over 45% in size). The method, boiled down: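 Viability counter screen run alongside the AR antagonist reporter: cells seeded 5 h before compound, R1881 added, 16 h incubation at 37C without CO2, fluorescent CellTiter-Fluor signal quantified.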

Experiment [9] deals with Androgen receptor (Homo sapiens) (UniProt P10275). Kind of experiment: qHTS assay to identify small molecule antagonists of the androgen receptor (AR) signaling pathway using the MDA cell line (AID 743042; further: nearly all actives have a fitted effect of over 55% in size; further: potency means the concentration at half of the fitted maximal effect). Summed up: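 MDA-kb2 cells (human breast carcinoma, stably carrying an MMTV-luciferase reporter responsive to AR and GR) were plated at 3,000 cells/well and preincubated 5 hr at 37C, then given compound plus R1881 agonist for 16 h. ONE-Glo luminescence was read.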
Chain of Androgen receptor (Homo sapiens) (P10275 whole entry, looked up): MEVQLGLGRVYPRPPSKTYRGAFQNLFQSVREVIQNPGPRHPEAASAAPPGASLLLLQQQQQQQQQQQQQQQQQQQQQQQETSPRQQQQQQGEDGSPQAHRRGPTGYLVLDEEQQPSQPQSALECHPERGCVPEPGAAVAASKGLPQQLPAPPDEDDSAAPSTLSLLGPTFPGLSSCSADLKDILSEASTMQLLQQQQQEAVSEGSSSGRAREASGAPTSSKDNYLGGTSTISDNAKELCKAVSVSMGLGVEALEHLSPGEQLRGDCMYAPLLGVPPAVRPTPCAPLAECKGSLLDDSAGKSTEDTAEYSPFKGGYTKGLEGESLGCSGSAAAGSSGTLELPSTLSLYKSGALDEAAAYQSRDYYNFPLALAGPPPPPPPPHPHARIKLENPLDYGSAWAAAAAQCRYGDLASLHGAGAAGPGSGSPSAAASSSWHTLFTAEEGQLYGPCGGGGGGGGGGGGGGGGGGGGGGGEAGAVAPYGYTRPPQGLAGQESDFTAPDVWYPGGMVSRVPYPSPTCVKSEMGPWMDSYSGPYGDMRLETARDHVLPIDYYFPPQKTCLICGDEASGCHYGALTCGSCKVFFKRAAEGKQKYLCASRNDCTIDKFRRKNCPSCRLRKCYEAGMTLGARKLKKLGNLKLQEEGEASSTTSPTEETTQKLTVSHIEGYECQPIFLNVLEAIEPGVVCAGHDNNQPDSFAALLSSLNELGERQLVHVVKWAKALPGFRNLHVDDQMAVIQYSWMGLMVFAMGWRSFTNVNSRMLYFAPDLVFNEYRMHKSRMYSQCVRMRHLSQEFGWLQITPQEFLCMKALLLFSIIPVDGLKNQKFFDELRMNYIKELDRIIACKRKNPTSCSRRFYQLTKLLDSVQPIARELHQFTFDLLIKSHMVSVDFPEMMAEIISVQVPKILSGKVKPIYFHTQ

Experiment [10] can be described thus: qHTS assay to identify small molecule antagonists of the androgen receptor (AR) signaling pathway - cell viability counter screen (AID 743033; further: nearly all actives have a fitted effect of over 45% in size).

For `CC(CCc1ccc(O)cc1)NCC(O)c1ccc(O)cc1` (centres undefined), the Potency result in [1], in experiment [2], in experiment [3], in experiment [4], in experiment [5] and in [6] was “inactive” each time. The Potency result in experiment [7], in [8] and in experiment [9] was “inactive” throughout.

As for `CCC(=O)OCC(=O)[C@@]1(OC(=O)CC)[C@@H](C)C[C@H]2[C@@H]3CCC4=CC(=O)C=C[C@]4(C)[C@@]3(F)[C@@H](O)C[C@@]21C`, the Potency result in experiment [1] and in experiment [8] was “inactive” throughout. The Potency was 13.3 µM (active) in experiment [2], 29.8 µM (active) in experiment [3] and 23.7 µM (active) in experiment [4].

`COc1ccc(C2(C#N)CCC(C(=O)O)CC2)cc1OC1CCCC1` (centres undefined): the Potency entry in [1], in experiment [2], in experiment [3], in [4] and in experiment [8] was “inactive” throughout.

`CCC(=O)OCC(=O)[C@@]1(OC(=O)CC)[C@H](C)C[C@H]2[C@@H]3CCC4=CC(=O)C=C[C@]4(C)[C@@]3(F)[C@@H](O)C[C@@]21C`: the Potency entry in [1] and in [8] was “inactive” throughout. In addition, the Potency in experiment [2] was 23.7 µM (active); in [3], 29.8 µM (active); in [4], 26.6 µM (active).

On to `C=C[C@]1(C)C[C@@H](OC(=O)CSC(C)(C)CNC(=O)[C@H](N)C(C)C)[C@]2(C)[C@H](C)CC[C@]3(CCC(=O)[C@H]32)[C@@H](C)[C@@H]1O`, for which the Potency entry in experiment [1] and in experiment [7] was “inactive” throughout. Also, the Potency in experiment [2] was 0.188 µM (active); in [3] it was 0.335 µM (active); in experiment [4], 0.376 µM (active); in experiment [5], 23.9 µM (active).

As to `CN(C)CCCN1c2ccccc2C(C)(C)c2ccccc21`, the Potency result in experiment [1], in experiment [5], in [6], in experiment [7] and in [9] was “inactive” in each case. Moreover, the Potency in experiment [2] was 18.8 µM (active); in experiment [3], 26.6 µM (active); in [4], 21.1 µM (active).

Regarding `Cc1cccc(Nc2ncccc2C(=O)O)c1C`, the Potency entry in [1], in experiment [2], in experiment [3], in experiment [4] and in experiment [8] was “inactive” throughout.

Consider `C=C1CC[C@@H]2[C@](C)(CO)[C@H](O)CC[C@@]2(C)[C@@H]1C/C=C1/C(=O)OC[C@H]1O`, for which the Potency entry in experiment [1], in experiment [6], in experiment [7] and in experiment [8] was “inactive” each time. Besides, the Potency in [2] was 5.96 µM (active); in experiment [3], 8.41 µM (active); in experiment [4], 5.96 µM (active).

Take `CCN(CC)Cc1cc(Nc2ccnc3cc(Cl)ccc23)ccc1O`: the Potency entry in experiment [1], in [7] and in experiment [9] was “inactive” throughout. The figures for the Potency in experiment [2], in experiment [3] and in [4] were 7.17 µM (active), 7.17 µM (active) and 8.04 µM (active), respectively.

For the compound `CC1(C)N=C(N)N=C(N)N1c1ccc(Cl)cc1`, the Potency entry in experiment [1] and in experiment [8] was “inactive” in each case. The Potency is 0.422 µM (active) in experiment [2], 0.422 µM (active) in experiment [3] and 1.19 µM (active) in experiment [4].

Regarding `CO[C@@H]1[C@@H](O[C@@H]2O[C@H](C)[C@@H](O[C@H]3C[C@@](C)(O)[C@@H](OC(=O)CC(C)C)[C@H](C)O3)[C@H](N(C)C)[C@H]2O)[C@@H](CC=O)C[C@@H](C)[C@@H](O)/C=C/C=C/C[C@@H](C)OC(=O)C[C@H]1O`, the Potency result in experiment [1] and in experiment [8] was “inactive” each time. In addition, the Potency in experiment [2] is 2.66 µM (active) and 3.76 µM (active); in experiment [3], 5.96 µM (active) and 7.5 µM (active); in experiment [4] it was 6.68 µM (active) and 9.44 µM (active).

Regarding `Cc1cc(O)c2c(c1)O[C@@]1(C)CC[C@H]3C(C)(C)CCCC34CO[C@@H]2[C@H]41` (some centres undefined), the Potency is 23.9 µM (active) in [1]; 13.3 µM (active) in experiment [2]; 10.6 µM (active) in experiment [3]; 13.3 µM (active) in experiment [4]; 23.9 µM (active) in experiment [5]. Moreover, the Potency result in experiment [6] and in [7] was “inactive” throughout.

Turning to `COc1cc(-c2ccc(-[n+]3nc(-c4ccccc4)nn3-c3ccc([N+](=O)[O-])cc3)c(OC)c2)ccc1-[n+]1nc(-c2ccccc2)nn1-c1ccc([N+](=O)[O-])cc1`, the Potency in [1] was 19 µM (active); in [2] it was 5.96 µM (active); in [3], 7.5 µM (active); in experiment [4], 5.31 µM (active); in experiment [9] it was 29.8 µM (active). The Potency entry in [7] was “inactive”.

Regarding `CC[C@@]1(O)C[C@H](O[C@H]2C[C@H](N(C)C)[C@H](O[C@H]3C[C@H](O)[C@H](O[C@H]4CCC(=O)[C@H](C)O4)[C@H](C)O3)[C@H](C)O2)c2c(cc3c(c2O)C(=O)c2c(O)cccc2C3=O)[C@H]1C(=O)OC`, the values for the Potency in [1], in experiment [2] and in experiment [4] were 2.39 µM (active), 0.0531 µM (active) and 0.0422 µM (active), respectively.

`CCCCCCCCCCCCCCCC(=O)OCCC1CCN(CCCN2c3ccccc3Sc3ccc(S(=O)(=O)N(C)C)cc32)CC1`: the Potency entry in experiment [1], in [2], in experiment [3], in experiment [4] and in [8] was “inactive” each time.

On to `C=CCCCCCCCCC(=O)OC`, for which the Potency result in [1], in experiment [2], in experiment [3], in [10] and in [8] was “inactive” each time.

On to `CC(C)(C)C(=O)OCOC(=O)[C@@H]1N2C(=O)[C@@H](N=CN3CCCCCC3)[C@H]2SC1(C)C`, for which the Potency entry in experiment [1], in experiment [2], in [3], in experiment [4] and in experiment [8] was “inactive” each time.

On to `Cc1ccccc1CNc1ncnc2c1ncn2[C@@H]1O[C@H](CO)[C@@H](O)[C@H]1O`, for which the Potency entry in [1], in experiment [10] and in experiment [8] was “inactive” throughout. Moreover, the Potency in experiment [2] was 16.8 µM (active); in [3] it was 21.1 µM (active).

Turning to `NNc1nnc(Cc2ccncc2)c2ccccc12`, the Potency entry in experiment [1], in experiment [2], in [3], in experiment [10], in experiment [5] and in experiment [7] was “inactive” each time. Besides, the Potency entry in experiment [8] and in [9] was “inactive” in each case.

Turning to `O=C(O)c1ccc(NC(=O)[C@H](Cc2ccc(O)cc2)NC(=O)c2ccccc2)cc1`, the Potency result in experiment [1], in [2], in [3], in experiment [10], in experiment [5] and in experiment [6] was “inactive” in each case. Moreover, the Potency result in [7], in experiment [8] and in experiment [9] was “inactive” throughout.
